These results are taken from PubChem BioAssay AID372 (MTDP, 2006).

Molecules are shown by their SMILES. The whole screen tested about 100,000 compounds, of which about 770 (0.77%) were called active. The sample holds actives, similar compounds and a random draw of the others, so the mix is not that of the screen. Values without a mark were called inactive. Rule as the data show it: active = inhibition above about 50%; inactive = the rest.

What is called inhibition is how much of the control response was suppressed.

The target of the experiment is Gag-Pol polyprotein (Human immunodeficiency virus type 1 group M subtype B (isolate HXB2)) (UniProt P04585). Nature of the experiment: RNase H inhibition, HIV 1 Gag Pol polyprotein, FRET biochemical assay, screening (AID 372). The following applies: HIV-1 RT RNase H, FRET RNA/DNA substrate fluorescence; at 10 µM; stronger effect = higher value.
Turning to `Nc1[nH]n(-c2ccccc2)c(=O)c1N=Nc1ccc(Cl)cc1`, the inhibition is 9%.

As to `CC(=O)N/C(=C\c1ccccc1)C(=O)NCC(=O)O`, the inhibition was 6%.

With `CC1=C(C(=O)OCCc2ccccc2)C(c2ccccc2Br)C2=C(CC(c3ccccc3)CC2=O)N1` (stereo not drawn), the inhibition was 26%.

Turning to `CCCOC(=O)c1ccc(NC(=O)c2ccc([N+](=O)[O-])o2)cc1`, the inhibition is 7%.

`Cc1ccc(-n2c(/C=C/c3c(C)n(C)c4ccccc34)nc3ccccc3c2=O)cc1`: the inhibition was 0%.

`O=C(/C=C\c1ccccc1)Nc1cccc(-c2nc3ccccc3[nH]2)c1`: the inhibition is 21%.

For `Cc1ccc(S(=O)(=O)/N=C2/C=C(Cl)C(=O)c3ccccc32)cc1`, the inhibition was 20%.

Take `CCOC(=O)C1=C(C)N=c2s/c(=C\c3ccc([N+](=O)[O-])o3)c(=O)n2C1c1ccc(SC)cc1` (stereo not drawn): the inhibition is 20%.

Turning to `CCOc1ccc(NC(=O)c2ccc([N+](=O)[O-])o2)cc1`, the inhibition was 17%.

As for `Cc1ccc(OC(=O)Cn2c(=O)sc3cccc(Cl)c32)cc1C`, the inhibition was 12%.

`O=C(O)c1ccc(-c2ccc(/C=C3\SC(=S)N(c4ccc([N+](=O)[O-])cc4)C3=O)o2)cc1`: the inhibition was 49%.

With `COc1ccc(C(=O)CC(C(C)C)C(C=C(C)C)C(=O)c2ccc(OC)cc2)cc1` (stereo not drawn), the inhibition is 29%.

Take `CCc1ccccc1N1C(=O)/C(=C/c2ccc(N3CCCCC3)o2)C(=O)NC1=S`: the inhibition is 19%.

Consider `CCOc1ccc(N2C(=O)NC(=O)/C(=C\c3ccc(Sc4ccccc4)o3)C2=O)cc1`, for which the inhibition was 15%.

Regarding `Cc1ccccc1NC1=C(Cl)C(=O)N(c2cccc(C)c2C)C1=O`, the inhibition was 9%.

For `O=C(O)c1c(Br)c(Br)c(Br)c(Br)c1C(=O)NCCC1=CCCCC1`, the inhibition was 0%.

Turning to `CC(C)c1ccc(/C=C/C(=O)Nn2cnnc2)cc1`, the inhibition is 0%.

`COc1ccc(N/C(C)=C/C(=O)ONC(=O)c2ccccc2)cc1`: the inhibition is 5%.

For `CC1=CC(C)(C)N(C(=O)CSc2nc3ccccc3s2)c2cc(C)ccc21`, the inhibition is 20%.

Turning to `COc1ccc(C(=O)Nc2ccc(NC(C)=O)cc2)cc1[N+](=O)[O-]`, the inhibition is 5%.

With `Cc1cc(/C=C2/SC(=S)NC2=O)c(C)n1-c1ccccc1`, the inhibition is 19%.

With `C/C=C/c1ccc(OCCOCCOc2cccc(C)c2C)c(OC)c1`, the inhibition is 15%.

`O=C(N/N=C/c1cccc(O)c1O)c1ccc(O)cc1`: the inhibition is 32%.

As to `O=C(COC(=O)c1ccccc1Cl)c1ccc(Cl)cc1Cl`, the inhibition was 43%.

In the case of `COc1ccc(C(=O)OCC(=O)c2ccc(Br)cc2)cc1OC`, the inhibition was 16%.

On to `COc1ccc(-n2nc3ccc(NC(=O)c4ccc(I)cc4)cc3n2)cc1`, for which the inhibition was 51% (active).

With `O=C(Oc1ccc(Cl)cc1)c1ccc(Cl)cc1`, the inhibition was 11%.

`COc1ccc(S(=O)(=O)N(CC(=O)NCCSCc2ccc(Cl)cc2)c2cc(C)cc(C)c2)cc1OC`: the inhibition was 12%.

For the molecule `Cc1cc2nn(-c3ccccc3)nc2cc1NC(=O)/C=C/c1ccc(Cl)cc1`, the inhibition was 54% (active).

Turning to `COc1ccc(C=Nc2ccc(Cl)c(Cl)c2)c2ccccc12`, the inhibition was 32%.

`Cc1cc(C)c(C#N)c(SCC(=O)Nc2ccc(Cl)cc2)n1`: the inhibition is 1%.

For the molecule `COc1cc([N+](=O)[O-])ccc1NC(=O)c1cccc2ccccc12`, the inhibition was 26%.

Turning to `CCOC(=O)C1=C(C)NC2=C(C(=O)CC(C)(C)C2)C1c1cccc(O)c1` (stereo not drawn), the inhibition is 0%.

Turning to `C=C(C)COc1ccc2oc(-c3ccccc3)c(C(=O)OCC)c2c1`, the inhibition is 0%.

As to `O=C(NCc1ccccn1)Nc1ccc(Cl)c(Cl)c1`, the inhibition is 9%.

Turning to `CCCOC(=O)c1c(NC(=O)Cc2ccc(OC)cc2)sc2c1CCCC2`, the inhibition is 40%.

As to `COc1ccc(/C=C2\SC(=NCc3ccccc3)N(Cc3ccccc3)C2=O)cc1C(=O)O`, the inhibition was 23%.

`COc1cc(/C=N/c2sc3c(c2C#N)CCCC3)cc(Br)c1O`: the inhibition is 15%.

In the case of `COc1cc(OC)cc(C(=O)Nc2ccc3oc(-c4ccc(Br)cc4)nc3c2)c1`, the inhibition is 27%.

For the molecule `N=C1S/C(=C\c2ccc(-c3ccccc3F)o2)C(=O)N1c1ccc2c(c1)OCO2`, the inhibition is 30%.

`O=C1NC(=S)S/C1=C\c1cccc(OS(=O)(=O)c2cccc([N+](=O)[O-])c2)c1`: the inhibition is 44%.

Turning to `CCOC(=O)c1c(NC(=O)c2cc(-c3ccccc3)nc3ccccc23)sc(C(N)=O)c1C`, the inhibition is 24%.

Turning to `CC1=C(C(=O)OCCc2ccccc2)C(c2ccc(O)cc2)C2=C(CCCC2=O)N1` (stereo not drawn), the inhibition is 2%.

For `O=C(Cc1ccc(Cl)cc1)Nc1ccc2oc(-c3ccc(F)cc3)nc2c1`, the inhibition is 54% (active).

In the case of `CCOC(=O)C1=C(C)N=c2s/c(=C\c3ccc(OCc4cccc5ccccc45)c(OC)c3)c(=O)n2C1c1ccc(OC)c(OC)c1` (stereo not drawn), the inhibition was 55% (active).

Regarding `O=C(N/N=C/c1cc([N+](=O)[O-])ccc1Cl)c1cc2ccccc2o1`, the inhibition is 35%.

Regarding `CCOc1ccc(OCCOCCOc2ccccc2Cl)cc1`, the inhibition was 8%.

With `CN(C)c1ccc(/C=C(\C#N)c2nc(-c3ccc4c(c3)OCO4)cs2)cc1`, the inhibition was 16%.

On to `COc1cc(NC(=O)COc2ccc(C)c(C)c2)c(OC)cc1Cl`, for which the inhibition was 7%.

For `O=C(Nc1ccc(Cl)c(-c2nc3ncccc3o2)c1)c1ccc(Cl)cc1Cl`, the inhibition was 6%.

Take `O=S(=O)(Nc1ccc(Nc2ccccc2)cc1)c1ccc2ccccc2c1`: the inhibition is 0%.

As to `O=C1NC(=S)NC(=O)C1=Cc1cccc(OC(=O)c2ccc(Cl)cc2)c1`, the inhibition was 30%.

Consider `Cc1ccn2c(-c3csc(Nc4ccc(O)cc4)n3)c(C)nc2c1`, for which the inhibition was 8%.

With `Cc1ccc(-c2nc3ncccc3o2)cc1NC(=S)NC(=O)/C=C/c1ccccc1`, the inhibition was 5%.

Consider `CN1CCN(/N=C/c2ccc([N+](=O)[O-])s2)CC1`, for which the inhibition is 6%.

In the case of `Cc1ccc(-n2nc3ccc(NC(=O)/C=C\c4cccc([N+](=O)[O-])c4)cc3n2)cc1`, the inhibition was 59% (active).

For `O=C(N/N=C/c1cc(Cl)cc([N+](=O)[O-])c1O)/C(=C/C=C/c1ccccc1)NC(=O)c1ccccc1`, the inhibition was 19%.

As for `Cc1oc2c(C)c(O)ccc2c(=O)c1-c1ccccc1Cl`, the inhibition was 12%.

With `O=C(Nc1nc(-c2ccc([N+](=O)[O-])cc2)cs1)c1ccc(Cl)cc1`, the inhibition is 32%.

Turning to `O=C1NC(=S)S/C1=C\c1ccc(OS(=O)(=O)c2cccc([N+](=O)[O-])c2)cc1`, the inhibition was 31%.

As for `O=C(O)CC1SC(=NC(=O)c2ccco2)N(c2ccccc2)C1=O` (stereo not drawn), the inhibition is 0%.

As to `Nc1cccc(-c2cc(C(=O)O)c3ccccc3n2)c1`, the inhibition was 0%.

Take `O=S(=O)(Nc1cccc(C(F)(F)F)c1)c1ccc(F)cc1`: the inhibition is 0%.
